# Data reported in PubChem BioAssay AID1159580 (chemical genetic matrix, 2015).
# Out of some 5,500 compounds screened, about 2,000 (36%) were called active. Roughly 18% stayed inconclusive and do not appear here. This is one part of the list. A number with no mark means an inactive call. No stated cut-off is given here; in the data, active means normalized growth mostly below about 0.91 (no sharp cut-off); inconclusive means no clear call, values can overlap the other calls; inactive means mostly above about 0.92.
# Assay: chemical genetic growth profiling, strain panel (AID 1159580);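 further: tested at 20 µM; growth read once vehicle control cultures reached saturation at 30 °C; 1 = growth at the plate median or of vehicle wells; lower values mean less growth of the strain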
# Settings: S. cerevisiae deletion strains, growth OD
compound,measurement,setting,value
C=C(C)C1CC=C(CO)CC1 (stereo not given),normalized growth,"locus YAL021C, strain ccr4, hits give low values",0.983
same,normalized growth,"locus YAL026C, strain drs2, hits give low values",0.978
same,normalized growth,"locus YAL030W, strain snc1, hits give low values",0.973
same,normalized growth,"locus YBL061C, strain skt5, hits give low values",0.991
same,normalized growth,"locus YBR009C, strain hhf1, hits give low values",0.994
same,normalized growth,"locus YBR023C, strain chs3, hits give low values",0.981
same,normalized growth,"locus YBR171W, strain sec66, hits give low values",0.95
same,normalized growth,"locus YBR231C, strain swc5, hits give low values",0.975
same,normalized growth,"locus YBR279W, strain paf1, hits give low values",0.983
same,normalized growth,"locus YCL011C, strain gbp2, hits give low values",0.963
same,normalized growth,"locus YCL016C, strain dcc1, hits give low values",0.983
same,normalized growth,"locus YCL061C, strain MRC1, hits give low values",0.978
same,normalized growth,"locus YCL069W, strain vba3, hits give low values",0.948
same,normalized growth,"locus YCR088W, strain abp1, hits give low values",0.963
same,normalized growth,"locus YDL005C, strain med2, hits give low values",0.961
same,normalized growth,"locus YDL040C, strain nat1, hits give low values",0.959
same,normalized growth,"locus YDR001C, strain nth1, hits give low values",0.963
same,normalized growth,"locus YDR069C, strain doa4, hits give low values",0.978
same,normalized growth,"locus YDR137W, strain rgp1, hits give low values",0.941
same,normalized growth,"locus YDR159W, strain sac3, hits give low values",0.943
same,normalized growth,"locus YDR195W, strain ref2",0.809 (active)
same,normalized growth,"locus YDR297W, strain sur2, hits give low values",0.975
same,normalized growth,"locus YDR334W, strain swr1, hits give low values",0.938
same,normalized growth,"locus YDR335W, strain msn5, hits give low values",0.965
same,normalized growth,"locus YDR392W, strain spt3, hits give low values",0.844
same,normalized growth,"locus YEL003W, strain gim4, hits give low values",0.976
same,normalized growth,"locus YEL037C, strain rad23, hits give low values",0.955
same,normalized growth,"locus YEL061C, strain CIN8 (second series), hits give low values",0.946
same,normalized growth,"locus YER015W, strain faa2, hits give low values",0.976
same,normalized growth,"locus YER016W, strain bim1, hits give low values",0.969
same,normalized growth,"locus YER111C, strain swi4, hits give low values",0.963
same,normalized growth,"locus YER155C, strain BEM2 (second series), hits give low values",0.793 (active)
same,normalized growth,"locus YFR010W, strain ubp6, hits give low values",0.98
same,normalized growth,"locus YGL167C, strain pmr1, hits give low values",0.96
same,normalized growth,"locus YGL173C, strain kem1, hits give low values",0.955
same,normalized growth,"locus YGL227W, strain vid30, hits give low values",0.965
same,normalized growth,"locus YGL240W, strain doc1, hits give low values",0.954
same,normalized growth,"locus YGL253W, strain hxk2, hits give low values",0.983
same,normalized growth,"locus YHR013C, strain ard1, hits give low values",0.982
same,normalized growth,"locus YHR027C, strain rpn1, hits give low values",0.976
same,normalized growth,"locus YHR030C, strain SLT2, hits give low values",1.06
same,normalized growth,"locus YHR079C, strain IRE1, hits give low values",1.05
same,normalized growth,"locus YHR142W, strain chs7, hits give low values",0.995
same,normalized growth,"locus YJL092W, strain hpr5, hits give low values",0.938
same,normalized growth,"locus YJL095W, strain BCK1 (second series), hits give low values",0.97
same,normalized growth,"locus YJL095W, strain BCK1, hits give low values",1.02
same,normalized growth,"locus YJL115W, strain asf1, hits give low values",0.953
same,normalized growth,"locus YJL129C, strain trk1, hits give low values",0.923
same,normalized growth,"locus YJL154C, strain vps35, hits give low values",0.962
same,normalized growth,"locus YJL164C, strain tpk1, hits give low values",0.987
same,normalized growth,"locus YJL166W, strain qcr8, hits give low values",0.972
same,normalized growth,"locus YJL187C, strain SWE1, hits give low values",0.968
same,normalized growth,"locus YJR066W, strain TOR1, hits give low values",0.997
same,normalized growth,"locus YKL160W, strain elf1, hits give low values",0.978
same,normalized growth,"locus YKR026C, strain gcn3, hits give low values",0.972
same,normalized growth,"locus YKR091W, strain srl3, hits give low values",0.953
same,normalized growth,"locus YLL001W, strain dnm1, hits give low values",0.988
same,normalized growth,"locus YLL026W, hits give low values",0.976
same,normalized growth,"locus YLL041C, strain sdh2, hits give low values",0.971
same,normalized growth,"locus YLR027C, strain aat2, hits give low values",0.993
same,normalized growth,"locus YLR113W, strain HOG1, hits give low values",1.01
same,normalized growth,"locus YLR221C, strain rsa3, hits give low values",1.01
same,normalized growth,"locus YLR258W, strain gsy2, hits give low values",0.979
same,normalized growth,"locus YLR262C, strain YPT6 (second series), hits give low values",0.954
same,normalized growth,"locus YLR320W, strain mms22, hits give low values",0.983
same,normalized growth,"locus YLR342W, strain FKS1, hits give low values",0.967
same,normalized growth,"locus YLR357W, strain rsc2, hits give low values",0.92
same,normalized growth,"locus YLR370C, strain arc18, hits give low values",0.938
same,normalized growth,"locus YLR384C, strain iki3, hits give low values",0.958
same,normalized growth,"locus YML120C, strain ndi1, hits give low values",0.974
same,normalized growth,"locus YMR058W, strain fet3, hits give low values",0.968
same,normalized growth,"locus YMR125W, strain sto1, hits give low values",0.931
same,normalized growth,"locus YMR129W, hits give low values",0.955
same,normalized growth,"locus YMR205C, strain PFK2, hits give low values",0.956
same,normalized growth,"locus YMR231W, strain pep5, hits give low values",0.971
same,normalized growth,"locus YNL071W, strain lat1, hits give low values",0.953
same,normalized growth,"locus YNL183C, strain NPR1, hits give low values",0.947
same,normalized growth,"locus YNL209W, strain ssb2, hits give low values",0.968
same,normalized growth,"locus YNL248C, strain rpa49, hits give low values",0.932
same,normalized growth,"locus YNL322C, strain KRE1 (second series), hits give low values",0.948
same,normalized growth,"locus YNR049C, strain mso1, hits give low values",0.951
same,normalized growth,"locus YOR001W, strain rrp6, hits give low values",0.969
same,normalized growth,"locus YOR070C, strain gyp1, hits give low values",0.97
same,normalized growth,"locus YOR080W, strain dia2, hits give low values",0.951
same,normalized growth,"locus YOR083W, strain WHI5, hits give low values",0.994
same,normalized growth,"locus YOR106W, strain vam3, hits give low values",0.989
same,normalized growth,"locus YOR231W, strain MKK1, hits give low values",1.05
same,normalized growth,"locus YOR265W, strain rbl2, hits give low values",0.968
same,normalized growth,"locus YOR270C, strain vph1, hits give low values",0.949
same,normalized growth,"locus YOR290C, strain snf2, hits give low values",0.96
same,normalized growth,"locus YPL051W, strain arl3, hits give low values",0.99
same,normalized growth,"locus YPL078C, strain atp4, hits give low values",0.979
same,normalized growth,"locus YPL106C, strain sse1, hits give low values",0.945
same,normalized growth,"locus YPL240C, strain hsp82, hits give low values",0.959
same,normalized growth,"locus YPL256C, strain CLN2, hits give low values",1.04
